Test results taken from ChEMBL document CHEMBL3988442, “University of Dundee, Small-Polar-MMV Screening Library” (2021).
For some assays here: Potency and affinity values are given separately.

How the values were obtained:
Design in all cases: scale not given: direction of the effect not stated beside the values
[1] = biological target: Protein translocase subunit SecA (Escherichia coli (strain K12)) (UniProt P10408); experiment: Assay to Identify E. coli SecA ATPase Inhibitors; assay type: functional; conditions: 30 µM
Sequence of Protein translocase subunit SecA (Escherichia coli (strain K12)) (P10408 whole entry): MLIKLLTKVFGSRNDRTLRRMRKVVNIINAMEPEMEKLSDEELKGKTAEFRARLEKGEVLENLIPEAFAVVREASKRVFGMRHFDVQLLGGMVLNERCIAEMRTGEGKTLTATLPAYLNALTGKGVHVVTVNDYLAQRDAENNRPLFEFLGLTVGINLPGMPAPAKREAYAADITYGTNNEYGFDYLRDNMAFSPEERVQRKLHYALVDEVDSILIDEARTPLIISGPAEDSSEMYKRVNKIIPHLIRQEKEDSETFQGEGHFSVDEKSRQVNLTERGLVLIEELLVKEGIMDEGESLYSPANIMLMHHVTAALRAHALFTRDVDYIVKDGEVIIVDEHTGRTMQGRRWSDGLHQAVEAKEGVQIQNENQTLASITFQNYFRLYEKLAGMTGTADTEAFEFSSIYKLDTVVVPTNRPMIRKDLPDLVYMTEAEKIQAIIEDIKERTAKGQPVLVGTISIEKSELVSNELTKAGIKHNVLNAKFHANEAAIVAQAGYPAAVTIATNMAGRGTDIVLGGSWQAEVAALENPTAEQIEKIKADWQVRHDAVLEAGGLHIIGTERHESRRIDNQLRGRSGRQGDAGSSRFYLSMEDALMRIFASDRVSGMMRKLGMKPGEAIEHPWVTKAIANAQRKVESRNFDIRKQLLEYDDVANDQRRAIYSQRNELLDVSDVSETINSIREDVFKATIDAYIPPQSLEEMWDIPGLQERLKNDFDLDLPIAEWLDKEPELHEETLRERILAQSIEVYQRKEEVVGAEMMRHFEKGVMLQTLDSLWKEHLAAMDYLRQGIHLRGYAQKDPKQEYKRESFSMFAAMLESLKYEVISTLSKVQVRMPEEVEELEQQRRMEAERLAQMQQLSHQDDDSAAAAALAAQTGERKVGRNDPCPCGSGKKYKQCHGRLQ

[2] = biological target: T1, Ubiquitin-activating enzyme e1, putative (Leishmania donovani (strain BPK282A1)) (UniProt E9BSI1); experiment: Leishmania donovani Ubiquitin Activating Enzyme (LdE1); assay type: functional; conditions: 30 µM
T1 sequence (whole entry): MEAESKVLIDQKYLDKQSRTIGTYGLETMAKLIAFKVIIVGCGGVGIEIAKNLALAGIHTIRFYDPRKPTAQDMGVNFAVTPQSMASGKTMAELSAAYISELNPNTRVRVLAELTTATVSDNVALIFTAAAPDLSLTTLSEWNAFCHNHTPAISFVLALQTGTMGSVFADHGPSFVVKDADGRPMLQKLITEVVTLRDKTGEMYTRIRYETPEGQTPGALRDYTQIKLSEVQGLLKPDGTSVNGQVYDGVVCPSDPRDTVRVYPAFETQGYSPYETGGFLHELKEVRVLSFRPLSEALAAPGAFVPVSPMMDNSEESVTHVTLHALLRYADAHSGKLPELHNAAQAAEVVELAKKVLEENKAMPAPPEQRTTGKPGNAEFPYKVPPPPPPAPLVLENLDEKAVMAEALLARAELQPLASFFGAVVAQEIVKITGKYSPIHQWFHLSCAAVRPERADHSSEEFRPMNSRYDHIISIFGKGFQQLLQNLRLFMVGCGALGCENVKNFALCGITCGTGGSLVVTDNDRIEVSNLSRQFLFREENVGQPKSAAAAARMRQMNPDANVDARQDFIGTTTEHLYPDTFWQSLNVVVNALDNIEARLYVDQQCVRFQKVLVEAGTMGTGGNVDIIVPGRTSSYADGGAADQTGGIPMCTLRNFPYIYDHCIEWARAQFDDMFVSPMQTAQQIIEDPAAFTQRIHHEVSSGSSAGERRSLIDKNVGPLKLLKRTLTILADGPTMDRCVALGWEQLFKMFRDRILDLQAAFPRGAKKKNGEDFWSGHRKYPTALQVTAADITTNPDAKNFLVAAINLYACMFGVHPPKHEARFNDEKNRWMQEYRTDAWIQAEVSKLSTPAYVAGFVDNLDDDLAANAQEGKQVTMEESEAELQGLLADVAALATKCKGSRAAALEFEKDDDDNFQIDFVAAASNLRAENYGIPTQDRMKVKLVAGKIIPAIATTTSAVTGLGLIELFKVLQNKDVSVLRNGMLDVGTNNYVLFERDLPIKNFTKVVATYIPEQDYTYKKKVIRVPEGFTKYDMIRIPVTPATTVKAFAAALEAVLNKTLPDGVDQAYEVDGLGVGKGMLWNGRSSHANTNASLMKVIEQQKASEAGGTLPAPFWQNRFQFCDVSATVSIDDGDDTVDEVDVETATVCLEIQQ

[3] = biological target: Sialic acid-binding Ig-like lectin 9 (Homo sapiens) (UniProt Q9Y336); experiment: Hs-Siglec9 ALPHAscreen SOP 20170721; conditions: 10 µM
Sequence of Sialic acid-binding Ig-like lectin 9 (Homo sapiens) (Q9Y336 whole entry): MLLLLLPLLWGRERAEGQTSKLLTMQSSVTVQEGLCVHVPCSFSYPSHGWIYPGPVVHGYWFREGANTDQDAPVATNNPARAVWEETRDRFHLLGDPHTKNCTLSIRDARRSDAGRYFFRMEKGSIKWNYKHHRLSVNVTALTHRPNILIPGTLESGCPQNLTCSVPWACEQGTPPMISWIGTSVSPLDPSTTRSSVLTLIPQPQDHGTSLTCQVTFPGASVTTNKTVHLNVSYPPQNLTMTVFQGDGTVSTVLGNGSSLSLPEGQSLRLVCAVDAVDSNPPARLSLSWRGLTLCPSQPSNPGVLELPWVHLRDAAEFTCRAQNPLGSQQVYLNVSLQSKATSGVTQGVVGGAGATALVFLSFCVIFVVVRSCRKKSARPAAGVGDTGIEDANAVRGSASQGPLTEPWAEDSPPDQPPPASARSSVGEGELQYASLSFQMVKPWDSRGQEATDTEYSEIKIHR

Trypanosoma cruzi = experiment: Trypanosoma cruzi phosphomannomutase and mannose-1-phosphate guanylyltransferase assay; assay type: functional; conditions: 10 µM
[4] = biological target: T2, Arginase-2, mitochondrial (Homo sapiens) (UniProt P78540); experiment: in vitro enzyme assay to detect the production of urea directly proportional to the activity of Arginase II; assay type: functional; conditions: 33.3 µM; further: in the data most compounds retested in dose-response had high values
T2 sequence (whole entry): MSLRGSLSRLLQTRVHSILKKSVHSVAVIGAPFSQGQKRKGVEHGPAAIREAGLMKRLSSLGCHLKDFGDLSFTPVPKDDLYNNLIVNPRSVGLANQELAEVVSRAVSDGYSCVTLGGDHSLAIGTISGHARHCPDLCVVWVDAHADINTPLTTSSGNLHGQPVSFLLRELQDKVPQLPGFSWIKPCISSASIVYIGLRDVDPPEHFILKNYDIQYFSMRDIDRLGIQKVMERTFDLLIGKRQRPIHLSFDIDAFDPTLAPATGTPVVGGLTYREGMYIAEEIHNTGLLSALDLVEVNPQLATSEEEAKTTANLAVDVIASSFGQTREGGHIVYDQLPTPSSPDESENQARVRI

[5] = biological target: T3, Proteasome subunit beta (Trypanosoma cruzi) (UniProt O96673); experiment: Trypanosoma cruzi proteasome chymotrypsin-like activity (TcProtChymo) assay.; further: in the data most compounds retested in dose-response had high values; assay type: functional; conditions: 9.37 µM
T3 sequence (whole entry): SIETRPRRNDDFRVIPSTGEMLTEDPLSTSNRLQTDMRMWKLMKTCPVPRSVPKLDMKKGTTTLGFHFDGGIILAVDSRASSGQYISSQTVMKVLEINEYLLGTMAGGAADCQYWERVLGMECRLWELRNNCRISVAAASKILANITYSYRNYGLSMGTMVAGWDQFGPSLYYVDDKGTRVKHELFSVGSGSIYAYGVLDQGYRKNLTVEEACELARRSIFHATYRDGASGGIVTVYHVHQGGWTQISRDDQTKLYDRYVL

Homo sapiens = species on record: Homo sapiens; experiment: To identify inhibition of the IFN signalling (Jak-Stat) pathway via expression of an eGFP reporter gene under the control of an IFN-stimulated response element (ISRE) containing MxA promoter.; assay type: functional; conditions: 30 µM
[6] = biological target: T4, Tyrosyl-tRNA synthetase, putative (Trypanosoma cruzi (strain CL Brener)) (UniProt Q4DSP6); experiment: Trypanosoma cruzi tyrosyl tRNA synthetase (TcYRS) _High Tyrosine SOP; assay type: functional; conditions: 30 µM; further: in the data most compounds retested in dose-response had high values
T4 sequence (whole entry): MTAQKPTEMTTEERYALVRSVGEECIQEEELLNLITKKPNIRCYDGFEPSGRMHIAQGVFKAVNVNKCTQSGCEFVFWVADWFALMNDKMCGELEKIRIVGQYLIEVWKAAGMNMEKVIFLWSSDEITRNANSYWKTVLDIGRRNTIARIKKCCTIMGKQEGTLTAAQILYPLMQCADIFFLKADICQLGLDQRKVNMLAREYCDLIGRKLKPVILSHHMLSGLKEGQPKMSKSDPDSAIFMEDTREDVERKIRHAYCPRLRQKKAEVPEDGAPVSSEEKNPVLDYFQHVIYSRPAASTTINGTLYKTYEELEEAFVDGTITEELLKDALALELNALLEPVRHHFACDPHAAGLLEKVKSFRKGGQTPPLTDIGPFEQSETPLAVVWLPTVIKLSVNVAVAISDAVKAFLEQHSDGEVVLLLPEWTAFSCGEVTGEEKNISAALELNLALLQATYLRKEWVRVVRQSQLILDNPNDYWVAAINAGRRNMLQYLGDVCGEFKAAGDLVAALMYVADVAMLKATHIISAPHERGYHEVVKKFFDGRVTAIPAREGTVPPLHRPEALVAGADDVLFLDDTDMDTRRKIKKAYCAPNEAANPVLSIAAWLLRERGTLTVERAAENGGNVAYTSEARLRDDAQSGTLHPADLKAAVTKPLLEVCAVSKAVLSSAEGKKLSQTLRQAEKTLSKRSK

[7] = biological target: T4, Tyrosyl-tRNA synthetase, putative (Trypanosoma cruzi (strain CL Brener)); experiment: Trypanosoma cruzi tyrosyl tRNA synthetase (TcYRS) SOP; assay type: functional; conditions: 30 µM
[8] = biological target: Chromo domain-containing protein 1 (Saccharomyces cerevisiae (strain ATCC 204508 / S288c) (Baker's yeast)) (UniProt P32657); experiment: ScCHD-1 Enzyme Inhibition Assay; assay type: functional; conditions: 30 µM; further: in the data most compounds retested in dose-response had high values
Sequence of Chromo domain-containing protein 1 (Saccharomyces cerevisiae (strain ATCC 204508 / S288c) (Baker's yeast)) (P32657 whole entry, the tested form may be a part): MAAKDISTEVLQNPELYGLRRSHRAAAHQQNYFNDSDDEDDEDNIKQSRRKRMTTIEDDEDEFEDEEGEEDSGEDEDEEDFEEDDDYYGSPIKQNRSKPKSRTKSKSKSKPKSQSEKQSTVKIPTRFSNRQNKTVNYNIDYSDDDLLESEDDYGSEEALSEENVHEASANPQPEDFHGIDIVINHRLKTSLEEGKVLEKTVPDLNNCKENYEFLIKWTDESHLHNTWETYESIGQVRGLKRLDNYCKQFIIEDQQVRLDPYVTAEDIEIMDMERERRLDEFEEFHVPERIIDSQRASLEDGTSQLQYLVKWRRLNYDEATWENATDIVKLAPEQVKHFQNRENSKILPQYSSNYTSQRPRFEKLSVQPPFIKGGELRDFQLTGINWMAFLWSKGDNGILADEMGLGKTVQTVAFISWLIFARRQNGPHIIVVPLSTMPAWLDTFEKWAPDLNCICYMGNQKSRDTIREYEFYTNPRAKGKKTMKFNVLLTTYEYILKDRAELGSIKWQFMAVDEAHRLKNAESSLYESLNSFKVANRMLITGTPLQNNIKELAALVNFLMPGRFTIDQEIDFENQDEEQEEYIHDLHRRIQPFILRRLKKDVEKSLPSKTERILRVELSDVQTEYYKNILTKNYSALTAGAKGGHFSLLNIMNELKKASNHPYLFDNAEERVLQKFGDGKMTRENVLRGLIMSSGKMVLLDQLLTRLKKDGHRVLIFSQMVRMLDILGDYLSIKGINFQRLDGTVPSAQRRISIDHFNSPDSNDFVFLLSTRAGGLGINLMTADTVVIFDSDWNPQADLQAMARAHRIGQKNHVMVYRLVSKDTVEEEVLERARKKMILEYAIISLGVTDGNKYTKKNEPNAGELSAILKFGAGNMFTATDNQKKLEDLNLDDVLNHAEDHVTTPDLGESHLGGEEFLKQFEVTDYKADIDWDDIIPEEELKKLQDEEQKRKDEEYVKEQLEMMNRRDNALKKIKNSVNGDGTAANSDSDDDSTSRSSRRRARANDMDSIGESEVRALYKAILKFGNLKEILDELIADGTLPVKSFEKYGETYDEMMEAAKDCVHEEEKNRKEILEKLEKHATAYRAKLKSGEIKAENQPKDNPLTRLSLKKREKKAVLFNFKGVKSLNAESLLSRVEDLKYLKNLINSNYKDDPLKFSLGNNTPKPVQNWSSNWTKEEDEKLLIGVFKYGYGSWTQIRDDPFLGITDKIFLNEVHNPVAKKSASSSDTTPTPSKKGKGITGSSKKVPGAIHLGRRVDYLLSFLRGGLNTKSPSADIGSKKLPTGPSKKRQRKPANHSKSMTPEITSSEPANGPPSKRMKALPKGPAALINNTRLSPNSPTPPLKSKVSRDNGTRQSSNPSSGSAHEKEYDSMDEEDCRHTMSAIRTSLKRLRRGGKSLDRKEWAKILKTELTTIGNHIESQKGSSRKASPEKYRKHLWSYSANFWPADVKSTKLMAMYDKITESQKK

Compound	Percent Effect [1]	Percent Effect [2]	Percent Effect [3]	Percent Effect (Trypanosoma cruzi)	Percent Effect [4]	Percent Effect [5]	Percent Effect (Homo sapiens)	Percent Effect [6]	Percent Effect [7]	Percent Effect [8]
CC1CCCCN1C(=O)CN1CCN(c2ccc3nncn3n2)CC1 (stereo not given)	-3.43%	15.4%	1.72%	7.42%	-0.82%	11.3%	6.75%	6.22%	13.2%	-7.79%
O=C(c1ccc(F)cc1Cl)N1CCC(Nc2cccnn2)CC1	-3.11%	18.2%	7.17%	5.41%	-4.71%	7.37%	15.6%	5.88%	18.8%	-15.5%
Cc1cc(N2CCC(CC(N)=O)CC2)nc(-c2ccncc2)n1	-7.29%	13%	10.8%	-1.87%	3.07%	11.1%	-5.86%	7.84%	21.2%	-6.28%
COCC(=O)N1CCC2(CCN(Cc3ccccn3)CC2)CC1	-4.25%	6.49%	6.7%	4.77%	11.7%	12.3%	-3.67%	1.58%	5.13%	15%
Cc1nc(-c2ccc(C(=O)O)cc2)cc(C2CCN(C(C)C)C2)n1 (stereo not given)	-2.82%	12%	-4.91%	-1.18%	4.87%	10.7%	8.94%	5.29%	15%	-22.5%
Cc1cc(CN2CCCC2c2noc(C)n2)no1 (stereo not given)	3.19%	2.67%	5.36%	-2.41%	3.99%	6.7%	2.71%	0.526%	-2.56%	-6.2%
CC1CCCN(C(=O)c2cccc(CS(C)(=O)=O)c2)C1 (stereo not given)	0.484%	15.4%	-22.1%	2.72%	-0.41%	22.4%	6.02%	4.31%	22.9%	20.9%
COC[C@@]12CC[C@@H](N3CCOCC3)C[C@H]1CCN(c1ncccn1)C2	-6.56%	13.5%	17.1%	6.5%	19.9%	14.7%	0.0489%	4.79%	12.2%	88.3%
O=C(NCCC1=CCCCC1)C1CCN(c2ccc3nncn3n2)CC1	-2.89%	10.8%	-2.17%	-0.485%	-2.45%	11.1%	28.5%	4.79%	14.6%	2.87%
CC(C)c1nn(C)c(N2CCOCC2)c1CNCCS(C)(=O)=O	-1.81%	0%	0.36%	1.22%	4.92%	-0.427%	-17%	0.478%	1.21%	1.65%
COc1ccccc1-c1cc(C(F)(F)F)c2c(C)nn(CC(=O)O)c2n1	5.48%	14.7%	-8.22%	-2.56%	6.64%	11.5%	26.5%	-13.8%	-17.5%	-17.5%
